{"source": "PubChem BioAssay (EPA / NIEHS)", "note": "Records with an inconclusive call do not appear. The source made the active and inactive calls. How the source made its calls: active means hit-call score of the fitted dose curve at least 0.9, where 1 is the maximum; inconclusive means response in the unintended direction; inactive means score below 0.9."}
{"molecular_target": "Androgen receptor (Homo sapiens) (UniProt P10275)", "sequence (P10275 whole entry, looked up)": "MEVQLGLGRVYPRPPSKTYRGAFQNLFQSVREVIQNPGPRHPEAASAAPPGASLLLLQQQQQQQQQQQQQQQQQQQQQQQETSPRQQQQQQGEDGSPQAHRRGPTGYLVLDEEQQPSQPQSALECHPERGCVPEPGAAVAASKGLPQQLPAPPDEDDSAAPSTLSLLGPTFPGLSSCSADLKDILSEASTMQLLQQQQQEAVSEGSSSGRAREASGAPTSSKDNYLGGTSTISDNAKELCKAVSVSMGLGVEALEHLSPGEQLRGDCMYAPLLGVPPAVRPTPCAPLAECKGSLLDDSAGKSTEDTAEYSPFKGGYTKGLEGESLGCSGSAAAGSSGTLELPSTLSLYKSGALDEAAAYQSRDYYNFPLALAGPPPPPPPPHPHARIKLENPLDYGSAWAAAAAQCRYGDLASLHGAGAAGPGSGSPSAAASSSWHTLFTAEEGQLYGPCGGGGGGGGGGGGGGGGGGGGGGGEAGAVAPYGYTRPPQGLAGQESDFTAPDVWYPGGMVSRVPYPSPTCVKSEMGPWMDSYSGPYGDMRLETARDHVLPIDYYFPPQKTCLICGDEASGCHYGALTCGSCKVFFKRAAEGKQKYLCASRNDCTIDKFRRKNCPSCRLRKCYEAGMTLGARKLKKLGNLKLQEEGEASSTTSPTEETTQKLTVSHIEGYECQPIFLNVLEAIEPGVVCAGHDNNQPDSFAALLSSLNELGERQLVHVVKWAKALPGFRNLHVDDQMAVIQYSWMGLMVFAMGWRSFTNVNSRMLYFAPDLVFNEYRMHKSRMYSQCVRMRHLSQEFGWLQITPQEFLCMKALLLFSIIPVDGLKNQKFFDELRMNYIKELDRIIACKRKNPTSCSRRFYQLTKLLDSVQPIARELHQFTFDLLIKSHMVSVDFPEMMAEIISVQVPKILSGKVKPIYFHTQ", "assay": "ATG_AR_TRANS: Attagene TRANS-FACTORIAL HepG2 Assay for human Androgen Receptor (AR) (AID 2282973)", "details": "HepG2 Attagene TRANS-FACTORIAL AR reporter transcription", "protocol": "ATG_TRANS is a cell-based, multiplexed-readout assay that uses HepG2, a human liver cell line, with measurements taken at 24 hours after chemical dosing in a 24-well plate.ATG_AR_TRANS is one of 30 assay component(s) measured or calculated from the ATG_TRANS assay. It is designed to make measurements of mRNA induction, a form of inducible reporter, as detected with fluorescence intensity signals by Reverse transcription polymerase chain reaction (RT-PCR) and Capillary electrophoresis technology.Data from the assay component ATG_AR_TRANS was analyzed into 1 assay endpoint. This assay endpoint, ATG_AR_TRANS, was analyzed in the positive analysis fitting direction relative to DMSO as the negative control and baseline of activity. Using a type of inducible reporter, measures of mRNA for gain-of-signal activity can be used to understand the reporter gene at the transcription factor-level as they relate to the gene AR. Furthermore, this assay endpoint can be referred to as a primary readout, because this assay has produced multiple assay endpoints where this one serves a reporter gene function. To generalize the intended target to other relatable targets, this assay endpoint is annotated to the nuclear receptor intended target family, where the subfamily is steroidal.\nHuman liver HepG2 cells are transiently transfected with multiple reporter transcription units (MRTUs) in 6-well plates using FuGene 6 reagent (Roche; 3 ml FuGene/1 mg DNA). The MRTU constructs are regulated by a cis-regulating element (promoter). […] A major difference between the CIS and TRANS system is that in CIS activities of endogenous TFs are measured, whereas the TRANS assay evaluates changes in activities of exogenous, chimeric NR-Gal4 proteins. […] At the end of 24 hour incubation, total RNA was isolated using TriZol reagent (Invitrogen). The isolated RNA is then reverse-transcribed using oligo(dT) primer and Mo-MLV reverse transcriptase (Invitrogen) with DNAse I (Ambion) treatment for 30 min. The one-tenth of the produced cDNA was amplified by PCR using Taq DNA polymerase (Invitrogen) and two reporter sequence-specific primers. The PCR products were fluorescently labeled by primer extension with 6-arboxyfluorescein (6-FAM) 5'-labeled reporter sequence-specific primer (2 min at 95 C, 20 s at 68 C and 10 min at 72 C) and these products were digested with 5U of HpaI (New England Biolabs) for 2h at 37 C. The fragments were purified using Qiaquick PCR columns (Qiagen), analyzed on an ABI 3130xL genetic analyzer (Applied Biosystems) with peak positions identified by using a set of X-rhodamine (ROX)-labeled MapMarker1000 molecular weight standards (BioVentures). The raw capillary electrophoresis data was processed using Attagraph software (Attagene)."}
{"smiles": "Cc1ccc(-c2c(Cl)nc(C#N)n2S(=O)(=O)N(C)C)cc1", "outcome": "inactive"}
{"smiles": "O=C(Nc1ccccc1)Nc1ccnc(Cl)c1", "outcome": "inactive"}
{"smiles": "N#Cc1nn(-c2c(Cl)cc(C(F)(F)F)cc2Cl)c(N)c1S(=O)C(F)(F)F", "note": "(stereo unspecified)", "outcome": "inactive"}
{"smiles": "N#CC(CCc1ccc(Cl)cc1)(Cn1cncn1)c1ccccc1", "note": "(stereo unspecified)", "outcome": "inactive"}
{"smiles": "CCOC(=O)CC(SP(=S)(OC)OC)C(=O)OCC", "note": "(stereo unspecified)", "outcome": "inactive"}
{"smiles": "CCCC1COC(Cn2cncn2)(c2ccc(Cl)cc2Cl)O1", "note": "(stereo unspecified)", "outcome": "inactive"}
{"smiles": "CN(C)C(=S)SSC(=S)N(C)C", "outcome": "inactive"}
{"smiles": "COc1nc(C)nc(NC(=O)NS(=O)(=O)c2ccccc2CCC(F)(F)F)n1", "outcome": "inactive"}
{"smiles": "CC(C)Oc1cc(-n2nc(C(C)(C)C)oc2=O)c(Cl)cc1Cl", "outcome": "inactive"}
{"smiles": "CO/C=C(/C(=O)OC)c1ccccc1Oc1cc(Oc2ccccc2C#N)ncn1", "outcome": "inactive"}
{"smiles": "Cc1cc(Cl)ccc1OCC(=O)O", "outcome": "inactive"}
